Data on 110 compounds can be found in ChEMBL document CHEMBL4513216, “Probing the Open Global Health Chemical Diversity Library for Multistage-Active Starting Points for Next-Generation Antimalarials” (ACS Infect Dis, 2020).

Hit rate of the full screen: of about 69,000 compounds, about 8,600 (12%) showed an effect of 50% or more. The entries come from a sample that favours strong results as a whole.

This assay concerns Plasmodium berghei. As to the kind of experiment: Screen against P. berghei liver stage (PbLuc), transformed with Luciferase, at 10uM. Type of assay: functional, HepG2. The following applies: tested at 10 uM.
For `CCC(CNC1CCN(C(C)=O)CC1)Oc1ccccc1Cl` (stereo not given), the INHIBITION was found to be 42%. As to `COc1ccccc1CC(=O)N1CCCC(c2cc(C)[nH]n2)C1` (stereo not given), the INHIBITION came to -24.2%. The value for `CCn1cc2c(n1)C(COC)CN(C(=O)CCOc1ccccc1)C2` (stereo not given) was -37.9%. `Cc1nn(C)c(C)c1OCC(=O)NCC(O)c1ccsc1` (stereo not given): the INHIBITION was 29.7%.

For `COc1ccc2c3c1CN(S(C)(=O)=O)CC3=CC(C)(C)CO2`, the INHIBITION is recorded as 29.8%. The value for `CCCn1nccc1NC(=O)CN1CCCC1Cn1cccn1` (stereo not given) was 12.3%; that for `O=C1N(Cc2ccc(F)c(F)c2)CCCC1(O)CNCc1ccccn1` (stereo not given) was 4.25%. Take `Cc1ccc(C(=O)N2CCC3(CCCCC3)C2)c(=O)[nH]1`: the INHIBITION is reported as 21.7%. For `Cn1c(CCCNC(=O)Nc2cn[nH]c2)nc2ccccc21`, the INHIBITION is listed as -7.66%.

Take `COc1cccc(-c2nc(CC(=O)NC3(C)CCS(=O)(=O)C3)cs2)c1` (stereo not given): the INHIBITION worked out at -10.1%. To `CN(C)c1ncnc2c1CCN(CC1CCOC1)CC2` (stereo not given) belongs 19.9%; to `CCc1ncc2c(n1)CN(C(=O)c1c(C)[nH]c3c1C(=O)CCC3)C2`, 61%; to `CN1CCN(C)C(CNc2c(C#N)cnc3ccc(Cl)cc23)C1` (stereo not given), 7.18%. The value for `OC(COc1ccc(F)cc1)CN1CCC(Cn2cccn2)CC1` (stereo not given) was 22.9%; that for `Cc1csc2c(N3CCC(NCCc4ccnn4C)CC3)ncnc12` was 53.6%. The value for `CCC(CC)c1nnc(NC(=O)N2CCC(C(N)=O)CC2)s1` was 12.6%; that for `COCCCN1C(=O)CC[C@H]2CN(Cc3cc4ccccc4o3)CC[C@H]21` was 73.9%; that for `Clc1ccc(-c2cnc(CNC3CCc4ncnn4C3)o2)cc1` (stereo not given) was 39.6%.

Consider `CCN1CCOC(CNCc2csc(C)n2)C1` (stereo not given), for which the INHIBITION is -65.3%. In the case of `Cn1cc(C2COC3(CCN(C(=O)c4ccc(F)cc4)CC3)C2)cn1` (stereo not given), the INHIBITION is recorded as 18.2%. The value for `CC(C)N1CCO[C@H]2CN(C(=O)c3ccoc3)C[C@H]21` was 38.7%; that for `COCCN1C[C@H]2[C@@H](C1)N(C(=O)c1cccc(OC)c1)CC[C@H]2OC` was 9.63%; that for `O=C(C1CN(Cc2ccsc2)Cc2ccnn2C1)N1CCCC1` (stereo not given) was 15.7%.

`CC(C)N1CCC2(CC1)NC(=O)c1cc(Br)ccc1-n1nnnc12`: the INHIBITION is listed as 58.2%. The value for `CC(C)c1nnc(CN2CCCc3ccc(S(N)(=O)=O)cc32)o1` was -7.93%. The value for `Cc1cc(=O)n2nc(Oc3cccc(I)c3)sc2n1` was 35.7%. The value for `CC(c1ccc(F)cc1F)N1CCN(CCN2CCCC2=O)CC1` (stereo not given) was 63%; that for `Oc1nc(N2CCOCC2)nc2c1CCN(Cc1cccc(F)c1)CC2` was 54.5%.

For the compound `CC(C)c1ccc(/C=C/CC(=O)NC2CCN(C(N)=O)C2)cc1` (stereo not given), the INHIBITION was found to be 36.5%. The value for `Clc1cncc(NCc2cccc(COC3CCOCC3)c2)n1` was -16.8%. On to `CC(CNC(=O)c1ccc(C#N)cc1)N1CCc2ccccc21` (stereo not given), for which the INHIBITION turned out to be 83.2%. As to `CNC(=O)[C@H]1C[C@H]2CN(Cc3cccc(C)c3)C[C@@H]1O2`, the INHIBITION is recorded as 57.3%. To `CC(C)c1nnc2n1CCN(C(=O)CN(C)Cc1ccccc1)C2` belongs 12.7%. Take `COc1ncccc1NC(=O)N(Cc1ccccn1)C1CC1`: the INHIBITION came to -47.6%. To `CCOC(=O)[C@H]1[C@@H](O)C(=O)N(C)C12CCN(C(=O)CC(C)C)CC2` belongs 22.2%; to `Cc1nn(C)cc1Cn1c(=O)ccc2ccccc21`, 33%; to `CC(C)Nc1nc2c(cc1C(=O)NCC1CC1)CCNCC2`, 32.7%. The value for `Cc1nc(-c2ccsc2)ccc1C(=O)NCC(C)N1CCOCC1` (stereo not given) was -24.275%; that for `CC1=N[C@@]2(CC[C@@H]3CN(CC(C)C)C[C@@H]32)C(=O)N1CC(C)C` was 39.2%; that for `Cc1noc([C@@H]2C[C@H]3OCC[C@H]3N(CC3CCCC3)C2)n1` was 29.9%. To `Cc1cnccc1CN1Cc2ccccc2OC2(CCC(CO)CC2)C1` (stereo not given) belongs 41.2%. For the compound `Cc1csc2cc(C(=O)NC3CC3)cnc12`, the INHIBITION worked out at -82.4%. As to `CC(C)CCC(=O)N1CCCC1c1nnc2n1CCCCC2` (stereo not given), the INHIBITION was 26.9%.

Regarding `CC1CCCCN1CCNC(=O)c1ccn(-c2ccccc2)n1` (stereo not given), the INHIBITION is given as 7.12%. In the case of `CC(C)c1cc(NC(=O)CN2CCCC(Cn3cncn3)C2)on1` (stereo not given), the INHIBITION is recorded as 5.58%.

Take `CNC(=O)C1(c2cnccn2)CCCN1C(=O)c1ccccc1F` (stereo not given): the INHIBITION is listed as 13.5%. In the case of `Cc1cc(C)n(CC2CCCCN2C(=O)c2ccc3[nH]nnc3c2)n1` (stereo not given), the INHIBITION worked out at 20.9%. As to `CN(Cc1ccco1)C(=O)c1ccc(=O)n(C)c1`, the INHIBITION is listed as 55.4%. Regarding `CN1CCCN(c2ccc(F)cc2CNC(=O)c2ccsc2)CC1`, the INHIBITION came out at 79.7%.

On to `CC(C)CN1CCC(NC(=O)c2ccc(F)cc2Cl)CC1`, for which the INHIBITION was -23.4%. Consider `CC1c2ncc(CN3CCN(C)CC3)n2CCN1Cc1ccccn1` (stereo not given), for which the INHIBITION is reported as 53%. On to `CNC(=O)NCc1nn(-c2ccccc2)c2c1CCC2`, for which the INHIBITION is given as 10.675%. In the case of `Cc1ccc(S(=O)(=O)NC2CNC(=O)C2)cc1C` (stereo not given), the INHIBITION came out at 38.5%. The value for `c1ccc(-c2nccc(CNC3CCc4ncnn4C3)n2)cc1` (stereo not given) was 36.1%; that for `Cn1nccc1CNC(=O)C1CCCCC1` was 33%. The value for `CCc1ccc(NC(=O)N2C[C@@H]3C[C@H](C(=O)NC4CCC4)[C@H](C2)O3)cc1` was -50%; that for `Cc1nc(C2CCNCC2)cc(N(C)Cc2cc3cc(F)ccc3[nH]2)n1` was 33.5%. To `Cc1ccc(CN2CC[C@H]3OCC[C@@]3(C(=O)N3CCCO3)C2)s1` belongs 23.3%; to `CC1=N[C@@]2(CC[C@@H]3CN(CC(=O)N(C)C)C[C@@H]32)C(=O)N1CC(C)C`, -6.32%.

As for `Brc1cccnc1OC1CCNCC1`, the INHIBITION came out at 51%. The value for `Cc1ccc(-c2n[nH]cc2CNCCn2cccn2)o1` was 77.6%; that for `Cc1cc(C)nc(N2CCOC(C)(C(=O)N(C)C)C2)n1` (stereo not given) was -11.4%; that for `Cc1cc(C)c(CNC(=O)C(C)Oc2cccc(C#N)c2)c(=O)[nH]1` (stereo not given) was 36.4%. To `CN(CC1(C)COC1)C(=O)c1cc(-c2cnn(C)c2)nc2ccccc12` belongs 9.7%; to `COc1cccc(-c2nc(C)c(C(=O)N[C@@H](CC(C)C)C(=O)O)s2)c1`, -95.4%; to `CCc1nc(CNc2ccc(C(=O)N3CCSCC3)cc2C)no1`, 15.5%. The value for `CC(C)(C)NC(=O)C1CSCN1S(=O)(=O)c1ccccc1F` (stereo not given) was 32.7%; that for `Cc1nn(C)c(C)c1C1CCCN1Cc1nc(C2CC2)no1` (stereo not given) was 21.2%. For the compound `Cc1ccccc1[C@@H]1CN(Cc2ccc(C(F)(F)F)nc2)C[C@H]1C(=O)O`, the INHIBITION worked out at 59.7%. As for `CNC(=O)CCc1cc(C2CCCCN2C(C)C)nc(C)n1` (stereo not given), the INHIBITION came to 15.1%. To `CCOCCNC(=O)CCC1CCCO1` (stereo not given) belongs 42.1%. To `Cc1cc(CN(C)Cc2ncc(-c3ccccc3)o2)no1` belongs 50.7%. The value for `Cc1ncsc1C(=O)N1CCC(O)(CN2CCc3ccccc3C2)C1` (stereo not given) was 45.6%; that for `Cc1noc(C2CCN(C(=O)CCCNc3ncccn3)CC2)n1` was 18.4%. In the case of `Cc1sc(C(=O)NC(C)C)cc1S(=O)(=O)N(C)C`, the INHIBITION came out at -16.8%. The value for `CCC(=O)Nc1cc(Br)cn(C)c1=O` was 8.92%; that for `COCC(=O)N1CCC2(CCN(Cc3ccccn3)CC2)CC1` was 56.9%; that for `CC(=O)N1CCN([C@@H]2CC[C@@H](N(C)C(=O)C3CCCCC3)[C@H]2O)CC1` was 39.7%. To `c1ccc(CN2CCN3C[C@H](Oc4cccnc4)C[C@H]3C2)nc1` belongs 41.2%; to `O=C(NC1CC1)[C@@H]1CCO[C@@H]2CCN(CC3CCC3)C[C@@H]21`, 91%. `O=C(Cn1nc2c(cc1=O)CSCC2)N[C@@H](Cc1ccccc1)C(=O)O`: the INHIBITION is recorded as -5.51%. The value for `CCc1nc(C2CCCN2CC(=O)Nc2cc(C)on2)no1` (stereo not given) was 22.3%; that for `CN1CC2(CCN(C(=O)c3ccc(-n4cccn4)cc3Cl)C2)OC1=O` (stereo not given) was 32.5%; that for `Cc1cc(-c2cc(N)c(=O)n(CC(=O)NC3CCCC3)n2)c(C)o1` was 18.27%. The value for `CCCN(CCC)CCNc1c(-c2ccccc2)c(=O)c1=O` was 49.5%; that for `CCn1cnnc1CNc1nc(C)nc2scc(CC(C)C)c12` was 44.3%. `CC1(C)CC(CC(=O)N2CC(C)(C)[C@@](C)(O)C2)CC(C)(C)N1`: the INHIBITION turned out to be 70.2%.

Regarding `O=C(CC(F)(F)F)Nc1cc(F)ccc1OCC1CCCO1` (stereo not given), the INHIBITION came to -6.14%.

Regarding `CN(CC(F)(F)F)C(=O)CNC(=O)N1CCC(N2CCCC2)C1` (stereo not given), the INHIBITION was 30.9%. The value for `CNC(=O)C1(N2CCC[C@H]2C(=O)NC2CCOCC2)CCOCC1` was 15.4%.

As to `CCCS(=O)(=O)N1CCC(n2nc(-c3cc(C)oc3C)ccc2=O)CC1`, the INHIBITION came out at 68.4%. The value for `O=C(NCCNc1ccc(C(F)(F)F)cn1)c1cc(Cl)ccc1F` was 37.3%; that for `CN1CC(c2ccccc2)CC2(CCN(Cc3ncc[nH]3)CC2)C1` (stereo not given) was 49.9%.

Regarding `Cc1ccccc1OCCC(=O)NC(C)c1nnc2n1CCCCC2` (stereo not given), the INHIBITION amounted to 28.8%. For the compound `O=C1C[C@H]2[C@@H](CCN2C(=O)c2ccoc2)N1CCN1CCOCC1`, the INHIBITION came out at -6.23%. For `CNC(=O)c1ccc(N(C)C2CCC2)nn1`, the INHIBITION was -107%. `CCC(NC(=O)C1CCN(S(C)(=O)=O)CC1)c1ccc(OC)c(OC)c1` (stereo not given): the INHIBITION came out at -6.53%. Consider `Cc1ccc(CN2CCc3nc(C(C)C)nc(O)c3CC2)s1`, for which the INHIBITION turned out to be 2.55%. To `CC(C)Nc1ncnc2c1CCN(Cc1ccoc1)CC2` belongs -22.1%; to `Cn1cncc1-c1nnc([C@H]2CCN(Cc3ncc[nH]3)C2)o1`, 69.6%. Regarding `Cc1cc(CN2C[C@@H]3COC[C@@H](C(=O)N4CCCCO4)[C@@H]3C2)oc1C`, the INHIBITION is recorded as 33.4%. For `Cc1nc(C(=O)N2CC(C)Sc3ccccc32)cs1` (stereo not given), the INHIBITION turned out to be 56.8%.

With `Cc1nnc(NCCc2nc3ccc(F)cc3n2C)c(C#N)c1C`, the INHIBITION is on record as 34.1%.

Regarding `O=C1CC(c2cccnc2)C2(CCN(S(=O)(=O)C3CC3)CC2)N1` (stereo not given), the INHIBITION stood at 9.67%. `Cn1ccnc1CN1CCCN(C(=O)c2ccc3cc[nH]c3c2)CC1`: the INHIBITION came to 55.2%.

On to `Cc1nc(C2CCCN2CCOCC2CC2)no1` (stereo not given), for which the INHIBITION was -77.6%. In the case of `Cc1cc2c(c(=O)n1CCC(=O)O)C=CC(C)(C)O2`, the INHIBITION was found to be 10.9%. To `CCn1c(=O)nc(N)c2c(-c3ccc(OC)cc3)csc21` belongs 23.9%; to `COc1ncccc1C(=O)N1CC[C@H]2C[C@@H](c3ccncn3)O[C@@H]2C1`, -42.8%.

Turning to `Cc1cnn(C2CCCN(C(=O)CCNS(C)(=O)=O)C2)c1` (stereo not given), the INHIBITION is on record as 19.2%.
